Experimental findings from PubChem BioAssay AID588477 (NMMLSC, 2011) are described below.

Molecules are shown by their SMILES. Activity calls are given as the source filed them.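 Rule for the calls: active = valid curve fit with half-effect dose at most 10 µM and total binding change across doses of 30 points or more; inactive = the rest.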

The assay relates to Ras wt. Put plainly: small GTPase nucleotide-binding inhibition, multiplex panel – biochemical, round 1 SAR, Mg buffer, multiplex flow cytometry, selectivity assay for Cdc42 probe extension project, SAR follow-up (AID 588477). The following applies: GST-GTPase beads, Bodipy-GTP binding; series mostly up to 100 µM. On the technique in general: A flow cytometer gives signals particle by particle.
As to `NS(=O)(=O)c1ccc(N2N=C(c3ccccc3)CC2c2ccccc2)cc1` (stereo not drawn), the compound was called inactive.

On to `COc1ccc(C2CC(c3ccccc3)=NN2c2ccc(S(N)(=O)=O)cc2)cc1` (stereo not drawn), for which the outcome was inactive.

On to `O=C(C#Cc1ccccc1)c1cccc([N+](=O)[O-])c1`, for which the call was inactive.
